# Measurements taken from ChEMBL document CHEMBL4888484, “Replenishing the malaria drug discovery pipeline: Screening and hit evaluation of the MMV Hit Generation Library 1 (HGL1) against asexual blood stage Plasmodium falciparum ,using a nano luciferase reporter read-out” (2022).
# In all, about 4,800 compounds went through this assay and about 410 (8.5%) showed an effect of 50% or more. This excerpt belongs to a sample that is enriched for strong results.
# Test system: Plasmodium falciparum
# Experiment: Confirmatory screen in NF54 pLDH assay, in single point, at 2uM, 72h
# Assay type: functional, Erythrocyte
# Conditions: timepoint 72 hour
row,SMILES,% Inhibition [%]
1,Cc1ccc(S(=O)(=O)Nc2ccccc2-c2nnc(-c3c(NS(=O)(=O)c4ccc(C)cc4)ccc4ccccc34)o2)cc1,-13
2,CC(C1Cc2ccccc2O1)N(C)Cc1nccn1S(=O)(=O)N(C)C (stereo unspecified),-8
3,O=C(Cc1nnc2ccc(C(=O)Nc3ccccc3)cn12)Nc1ccc(F)cc1,8
4,O=C(Nc1cc(NC(=O)c2ccc(F)cc2)cc(Oc2cccnc2)c1)c1ccc(F)cc1,5
5,COc1cccc(CNCCN2CCOCC2)c1OCc1ccc(Cl)cc1Cl,11
6,COc1ccc(CNC(=O)c2ccc(N3C(=O)[C@@H]4Cc5c([nH]c6ccccc56)C(c5cccc(OC)c5)N4C3=O)cc2)cc1 (stereo partly specified),32
7,O[C@](C#CCN1CCOCC1)(c1ccccc1)C1CC1,14
8,O=C(CN1CCN(Cc2ccc(F)cc2)C1=O)NC1CCCCCCC1,0
9,CCC1CC(CC(=O)NS(=O)(=O)c2ccnn2C)CCO1 (stereo unspecified),0
10,O=C(C[C@H]1CCN(C(=O)Nc2ccc3c(c2)OCCO3)C1)NCc1ccncc1,7
11,C=CCN(CC=C)S(=O)(=O)c1ccc(S(=O)(=O)NC)cc1,-10
12,Cc1ccnc(-n2nccc2NC(=O)[C@H](C)Oc2ccccc2)c1,0
13,Cc1cccnc1NC(=O)OC(C)(C)C,10
14,NS(=O)(=O)N1CCN(Cc2ccn(C3CCCC3)n2)CC1,9
15,Cc1ccc(C)c(N2CCN(c3ncc4c(=O)n(-c5ccc6c(c5)OCO6)c(=O)[nH]c4n3)CC2)c1,3
16,C[N+]12CCCCC1C(OC(=O)C1(c3ccccc3)CCCC1)CCC2 (stereo unspecified),60
17,Cc1nsc2ncc(C(=O)N3CCC(C)CC3)c(N3CCC(C(=O)Nc4cc(F)ccc4F)CC3)c12,44
18,COc1ccc(-c2nccn3cc(C(=O)N4CCCCCC4)nc23)cc1,4
19,CN(C)c1nc(CN2CCC[C@H](c3n[nH]c(-c4ccccc4)n3)C2)ns1,2
20,O=C(CN1CCOCC1)Nc1ccc(N2CCOCC2)c(F)c1,-8
21,COc1cc(=O)c(C(=O)NCCN2CCCCC2)nn1-c1ccc(F)cc1,0
22,O=C(O[C@@H](c1ccccc1)N1C(=O)C(C(F)(F)F)(C(F)(F)F)c2ccccc21)C(C(F)(F)F)C(F)(F)F,12
23,Cc1cc(NC(=O)c2ccc(COc3ccc4ccccc4c3)o2)nn1C,13
24,COC1(CNC(=O)C[C@H](O)c2ccccc2)CCC1,-2
25,O=C(CN1CCOC2CCCCC21)N1CCOC2CCCCC21 (stereo unspecified),-9
26,COc1ccc(NC(=O)CN2N=C(C(=O)Nc3ccc(F)cc3)CCC2=O)cc1,-1

row,SMILES,% Inhibition [%]
1,CC(=O)N1CCCN(C(=O)c2ccccc2)CCNC(=O)[C@@H]2CCC[C@@H]21,9
2,COc1cccc(CNCc2ccc3c(c2)OCO3)c1OCc1ccc(Cl)cc1Cl,10
3,Clc1ccccc1COc1ccc(CNC2CCCCC2)cc1,7
4,Cc1oc(-c2ccc(C(=O)Nc3cccc(Cl)c3C)cc2)nc1COc1ccccc1,9
5,CC(C)(C)OC(=O)Nc1cccc(N)n1,8
6,COc1ccc(NC(=O)CCC(=O)NCc2ccco2)cc1,15
7,C[C@@H](NC(=O)Nc1ccc(Cl)c(Cl)c1)C(=O)O,10
8,COc1cccc(CNCCCn2ccnc2)c1OCc1ccc(F)cc1,10
9,O=C(CCC1CCCCC1)Nc1ncccn1,-9
10,COc1ccc(CC(=O)NCCOCCO)cc1,8
11,CNC(=NCC(C)(C)c1ccc(OC)cc1)NC,7
12,Cc1nc2cccnc2n1-c1cc(C(=O)NCC[C@H](C)N2CCCC2)ccc1Cl,8
13,CN(Cc1nccn1C)C(=O)c1cc2ccccc2[nH]1,15
14,CCN(C(=O)[C@H]1CCOC1)c1ccc(C(F)(F)F)cc1,5
15,CC[C@H](O)CN1CCC(Nc2ncnc3cc(Cl)ccc23)CC1,75
16,Cc1ccc(NC(=O)c2c(C)nc3sc(C(=O)NCc4ccccc4)c(N)c3c2-c2cccs2)c(C)c1,11
17,c1cc([C@@H]2CN(Cc3noc(C4CC4)n3)CCO2)cs1,7
18,c1ccc(Oc2ccc(-c3csc4nc5ccccc5n34)cc2)cc1,5
19,CN1CCN(c2nc(O)c3c(n2)NC(=O)C[C@H]3c2c(F)cccc2F)CC1,0
20,COc1ccc(-c2c(C(F)(F)F)n[nH]c2-c2ccc(OCc3ccccc3F)cc2O)cc1,91
21,O=C(CC1CCOCC1)N1CCN(C(=O)c2ccco2)CC1,-18
22,COCCCn1c(NS(=O)(=O)c2ccccc2)c(S(=O)(=O)c2ccc(C)cc2)c2nc3ccccc3nc21,49
23,CC(C)c1nc(C(=O)Nc2ccccc2CN2CCNC2=O)cs1,5
24,Cc1ccc(C(=O)Nc2ccc(N3CCN(CCC#N)CC3)cc2C(=O)O)cc1,-6
25,COc1ccc2c(/C=C/c3cc[n+](C)cc3)cn(Cc3ccccc3)c2c1,62
26,Cc1nc2ccccc2cc1OCc1ccc(F)cc1,12

row,SMILES,% Inhibition [%]
1,Cc1ccccc1[C@H]1CCN(c2ccc(NC(=O)c3ccc(Cl)cc3)c(C(=O)O)c2)C1,-17
2,CC(C)(C)c1cc2c(NCC3=CCOCC3)nccn2n1,9
3,CON(C)C[C@H](O)Cn1cc(Nc2ncnc3cc(F)ccc23)cn1,5
4,Fc1ccccc1N1CCN(C2CCN(Cc3c[nH]c4ccccc34)CC2)CC1,33
5,Cc1noc(C)c1CN1CCCN(C(=O)c2n[nH]c3ccccc23)CC1,7
6,CCOc1cc(CNc2cccc3ccccc23)cc(Br)c1OCC(=O)NC(C)(C)C,91
7,O=C(c1ccc2ccccc2c1)N1CCC[C@H]1c1nc2ccccc2s1,11
8,Cc1c(S(=O)(=O)NCCn2nc(C(F)(F)F)cc2C)cnn1C,8
9,N#CC1(c2ccccc2)c2ccccc2C(=O)c2ccccc21,-4
10,COc1ccc(-c2cc3ncc(C(=O)c4cc(Cl)ccc4O)cn3n2)cc1,78
11,O=C(Nc1ccccc1-n1ccnc1)c1cnccn1,-7
12,CCc1ccc(NC(=O)c2sc3nc(C)c(C(=O)Nc4ccc(C)cc4C)c(-c4ccccc4Cl)c3c2N)cc1,5
13,COc1cc(C(=O)NC(C)(C)c2c(C)noc2C)on1,7
14,Cc1cc(C)cc(NC(=O)Cc2nc(C)c(C(=O)NCc3ccccc3)s2)c1,5
15,O=c1cc(-c2ccccc2)n(S(=O)(=O)c2ccccc2)o1,-7
16,CC(C)CC[C@@H](CCNC1CCN(C)CC1)c1ccc(Cl)cc1,83
17,COc1ccc(CN2CC(C)OC3(CCOC3)C2)cc1Cl (stereo unspecified),6
18,COc1ccc(-c2nnc(COc3ccc(-c4ccccc4)cc3)s2)cc1,-10
19,Cc1ccc(C(N)C(C)S(C)(=O)=O)cc1 (stereo unspecified),-18
20,COc1ccc(CN2CC[C@@H]3C(=O)NCCCCCCN(Cc4ccncc4)[C@@H]3C2)cc1Cn1ccnc1,37
21,C[C@H](C(=O)NCC1CCN(Cc2ccccc2F)CC1)C1CCOCC1,3
22,O=C(NCC1CC1)c1cn[nH]c1-c1ccccc1,1
23,Cc1cc(C(=O)Nc2ccc3ccccc3c2)co1,-3
24,CC(C)CCO[C@@H](C)C(=O)NC1CCN(CC(=O)NC(C)C)CC1,5
25,Cc1nsc2ncn(C[C@H](O)COCc3ccco3)c(=O)c12,8
26,Cc1c(C)n(C[C@H](O)Cn2c(C(F)(F)F)nc3ccccc32)c2c(Cl)cccc12,-15

row,SMILES,% Inhibition [%]
1,Oc1cc(OCc2ccccc2F)ccc1-c1[nH]ncc1-c1ccccc1,72
2,CC[n+]1c(/C=C/N(C)c2ccccc2)oc2ccc(-c3ccccc3)cc21,91
3,CN1CCN(Cc2cc3cc4c(cc3nc2-c2ccc(Cl)cc2)OCO4)CC1=O,51
4,COc1ccc(S(=O)(=O)N2CC[C@@H]3[C@@H](COCCN3Cc3ccccc3)C2)cc1,0
5,COc1cc(OC)cc(C(=O)Nc2ccc3nc(N4CCC(C)CC4)cc(C)c3c2)c1,40
6,OC(CC(Nc1ccc(Cl)cc1)c1ccccc1)c1ccccc1 (stereo unspecified),-7
7,CC(C)c1nc(C(=O)Nc2[nH]c(=O)ncc2F)cs1,83
8,COc1ccc(-n2nc(C)c(Cc3ccc(Cl)cc3)c2O)cc1,12
9,Cc1cc(NC(=O)C(=O)NC2CC(C)CC(C)(C)C2)n(-c2nc3c(c(=O)[nH]2)CCC3)n1 (stereo unspecified),84
10,Brc1cncnc1N1CCC[C@H](c2nnn[nH]2)C1,-7
11,Cc1cc(C)c2nc(C)cc(Nc3ccc(O)cc3)c2c1,103
12,Cc1ccc(S(=O)(=O)N2CCCC(=O)c3ccccc32)cc1,0
13,C[C@@H](N)C(=O)N1CCc2cc(-c3ccccc3)ccc21,11
14,O=C1C2ON(c3ccccc3)C(c3ccncc3)C2C(=O)N1c1ccc2ccccc2c1 (stereo unspecified),8
15,Cc1cccc(-n2c(=O)[nH]c3nc(NCCN(C)C)ncc3c2=O)c1C,8
16,CC(=O)c1nc2cc(F)c(N3CCOCC3)cc2nc1C,-13
17,Clc1ccc2c(c1)CC[C@@H]2NCc1nnc2n1CCC2,3
18,C[C@H]1Cc2cc(C(=O)NCc3nc(C(F)(F)F)n[nH]3)ccc2O1,10
19,COC(=O)c1c(NC(C)=O)c2cc(NC3CCOCC3)cnc2n1CCc1ccc(OC)cc1,61
20,Cc1cccc(NC(=O)Cn2ccc(C(=O)Nc3cccc(C)c3C)n2)c1C,-11
21,CC[C@H]1Cn2c(C(=O)NCc3ccc4c(c3)OCO4)cc3c(Cl)ccc(c32)O1,-10
22,Cn1c2cn(-c3ccc(F)cc3)c(-c3ccccc3)c2c(=O)n1-c1ccccc1,6
23,Cc1noc(C)c1CN1C[C@@H]2Oc3cc(F)ccc3C(=O)N(C)[C@@H]2C1,97
